Laboratory results as given in PubChem BioAssay (NCATS).
Where “and” joins values, the source holds several entries; their conditions need not be identical. Equal entries are not always repeated. Results filed as inconclusive are left out. Some compounds were tested as several samples or in several runs, with calls that do not always agree. Calls of active or inactive are those of the source. The call rests on the fitted dose curve; in most records, active means well fitted curve in the direction sought with a large enough effect; inconclusive means small, poorly fitted or top-dose-only effect, or another doubt; inactive means no such curve, though single readings can be large; an effect the other way counts as inactive or inconclusive.

Key:
[1] = P-glycoprotein substrates identified in KB-8-5-11 adenocarcinoma cell line, qHTS therapeutic library screen (AID 1346987); further: nearly all actives have a fitted effect of over 65% in size
In short: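 KB-8-5-11: colchicine-selected sub-line of KB-3-1 over-expressing P-gp; assay medium lacked colchicine. 72 h drug exposure at 37 degree C, CellTiter-Glo.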

[2] = NS1 protein of Zika virus - qHTS assay to identify small molecule inhibitors in human HEK 293 cells (AID 1347053); further: nearly all actives have a fitted effect of over 55% in size
In short: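 HEK 293 cells pretreated with compound for 1 h, then infected with ZIKV MR766 (MOI 0.5) for 24 h at 37 C. NS1 detected by TR-FRET with two anti-NS1 antibodies; normalized to uninfected (0%) and infected (100%) wells.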

[3] = qHTS of pediatric cancer cell lines to identify multiple opportunities for drug repurposing: Primary screen for DAOY cells (AID 1347090); further: nearly all actives have a fitted effect of over 55% in size
In short: (§1)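 Eight- or eleven-point concentration series, 48 h treatment at 37 degrees C in growth media; readout CellTiter-Glo luminescence. Potency and efficacy were taken from the concentration-response curves.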

[4] = qHTS of pediatric cancer cell lines to identify multiple opportunities for drug repurposing: Primary screen for SJ-GBM2 cells (AID 1347091)
In short: as §1

[5] = qHTS of pediatric cancer cell lines to identify multiple opportunities for drug repurposing: Primary screen for BT-37 cells (AID 1347094)
In short: (§2)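 Phenotypic viability qHTS, 48 h compound exposure, CellTiter-Glo luminescence read-out; multi-concentration dosing so that potency and efficacy derive directly from the primary screen's curves.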

[6] = qHTS of pediatric cancer cell lines to identify multiple opportunities for drug repurposing: Primary screen for NB-EBc1 cells (AID 1347095)
In short: as §2

[7] = qHTS of pediatric cancer cell lines to identify multiple opportunities for drug repurposing: Primary screen for U-2 OS cells (AID 1347096); further: nearly all actives have a fitted effect of over 50% in size
In short: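 Cells (500-1,000/well) in growth media were settled 5 h at 37 degrees C, then given compounds for 48 h. Viability was read as CellTiter-Glo luminescence. Primary runs used MIPE at 11 points (0.78 nM-46 µM) and NPC at 8 points (0.59 nM-46 µM); follow-ups used 11 points.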

[8] = qHTS of pediatric cancer cell lines to identify multiple opportunities for drug repurposing: Primary screen for Saos-2 cells (AID 1347097); further: nearly all actives have a fitted effect of over 40% in size
In short: as §2

[9] = qHTS of pediatric cancer cell lines to identify multiple opportunities for drug repurposing: Primary screen for SK-N-SH cells (AID 1347098); further: nearly all actives have a fitted effect of over 65% in size
In short: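 Cells (500-1,000/well) rested 5 h, then received compounds for 48 h; metabolically active cells were measured by CellTiter-Glo luminescence. Final concentrations spanned up to 46 µM (MIPE, 11-point) or 0.59 nM-46 µM (NPC, 8-point) in primary screens, 11-point in follow-ups.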

[10] = qHTS of pediatric cancer cell lines to identify multiple opportunities for drug repurposing: Primary screen for NB1643 cells (AID 1347099); further: nearly all actives have a fitted effect of over 50% in size
In short: as §2

[11] = qHTS of pediatric cancer cell lines to identify multiple opportunities for drug repurposing: Primary screen for TC32 cells (AID 1347089); further: nearly all actives have a fitted effect of over 60% in size
In short: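 A viability screen of TC32 cells was run over 48 h, with primary MIPE doses spanning 0.78 nM–46 µM and NPC doses 0.59 nM–46 µM. ATP luminescence (CellTiter-Glo) served as the read-out.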

[12] = qHTS of pediatric cancer cell lines to identify multiple opportunities for drug repurposing: Primary screen for A673 cells (AID 1347092); further: nearly all actives have a fitted effect of over 45% in size
In short: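 Titration-based qHTS on A673 cells: MIPE compounds spanned 11 points (0.78 nM to 46 µM final), NPC compounds 8 points (0.59 nM to 46 µM final). Viability after 48 h was measured by ATP luminescence.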

[13] = qHTS of pediatric cancer cell lines to identify multiple opportunities for drug repurposing: Primary screen for SK-N-MC cells (AID 1347093)
In short: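 Metabolically active cells were quantified by ATP-dependent luminescence (CellTiter-Glo, 15 min at room temperature) following 48 h treatment. Cells had been plated at 500-1,000 per well and settled for 5 h beforehand.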

Measured: Potency
Potency means the concentration at half of the fitted maximal effect.

CC1(C)[C@H](C(=O)O)N2C(=O)C[C@H]2S1(=O)=O
not listed: [11] | [12] | [13]
inactive: all other assays above

CC(C)(Sc1cc(C(C)(C)C)c(O)c(C(C)(C)C)c1)Sc1cc(C(C)(C)C)c(O)c(C(C)(C)C)c1
not listed: [3] | [11] | [12] | [13]
inactive: all other assays above

COc1cc(NCc2ccc3nc(N)nc(N)c3c2C)cc(OC)c1OC
inactive and 5.8 µM (active): [1]
active: [11] 2.94 µM and 33.3 nM | [3] 3.72 µM and 133 nM | [4] 2.64 µM and 29.9 nM | [12] 3.72 µM and 168 nM | [13] 332 nM and 11.9 nM | [5] 1.53 µM and 69.2 nM | [6] 3.72 µM | [7] 3.72 µM | [8] 11.8 µM | [10] 14.8 µM

Clc1ccccc1CN1CCc2sccc2C1
active: [5] 1.53 µM | [8] 1.48 µM
not listed: [4] | [11] | [12] | [13]
inactive: all other assays above

Cn1nnc2c(C(N)=O)ncn2c1=O
not listed: [3] | [6] | [11]
inactive: all other assays above

CCOC(=O)[C@H](CCc1ccccc1)N[C@H]1CCc2ccccc2N(CC(=O)O)C1=O
inactive and 23.5 µM (active): [1]
active: [4] 23.5 µM | [9] 24.1 µM
inactive: [2] | [7]

Nc1[nH]c(=O)ncc1F
not listed: [1] | [5] | [6] | [11]
inactive: all other assays above

CCCc1nc(C)c2c(=O)[nH]c(-c3cc(S(=O)(=O)N4CCN(CC)CC4)ccc3OCC)nn12
inactive: [11]
inactive and 10.5 µM (active): [2]

CCCCc1oc2ccc(NS(C)(=O)=O)cc2c1C(=O)c1ccc(OCCCN(CCCC)CCCC)cc1
active: [1] 26.4 µM and 16.4 µM | [2] 11.8 µM | [4] 11.8 µM | [13] 21.1 µM | [5] 17.2 µM and 27.6 µM | [8] 18.7 µM and 23.7 µM | [9] 27.1 µM and 17.2 µM | [10] 18.7 µM

CCCCCCNC(=O)n1cc(F)c(=O)[nH]c1=O
active: [1] 6.51 µM | [13] 16.6 µM | [6] 2.99 µM and 4.18 µM | [10] 5.9 µM
inactive: [2] | [3] | [4] | [7] | [8]

CCN[C@H]1C[C@H](C)S(=O)(=O)c2sc(S(N)(=O)=O)cc21
not listed: [3] | [11]
inactive: all other assays above

CS(=O)(=O)c1ccc([C@@H](O)[C@@H](CO)NC(=O)C(Cl)Cl)cc1
not listed: [3] | [11] | [12]
inactive: all other assays above

Oc1c(Cl)cc(Cl)c2cccnc12
active: [1] 1.46 µM | [3] 4.22 µM and 9.35 µM | [4] 8.41 µM and 11.8 µM | [12] 2.66 µM and 9.35 µM | [13] 4.73 µM and 9.35 µM | [5] 24.6 µM and 27.3 µM | [6] 2.99 µM and 7.43 µM | [8] 16.6 µM | [9] 3.86 µM and 30.4 µM | [10] 2.66 µM and 6.62 µM

Cc1ncc([N+](=O)[O-])n1CCO
not listed: [3] | [11]
inactive: all other assays above

O=C(NCC1CN(c2ccc(N3CCOCC3=O)cc2)C(=O)O1)c1ccc(Cl)s1 (stereo not given)
not listed: [11] | [12] | [13]
inactive: all other assays above

Nc1ccc(S(=O)(=O)Nc2ccccn2)cc1
not listed: [1]
inactive: all other assays above

CC(C)(C#N)c1cc(Cn2cncn2)cc(C(C)(C)C#N)c1
not listed: [1] | [3] | [11]
inactive: all other assays above

Cc1onc(-c2ccccc2Cl)c1C(=O)N[C@@H]1C(=O)N2[C@@H]1SC(C)(C)[C@@H]2C(=O)O
not listed: [1] | [3]
inactive: all other assays above

Cc1nnc(NS(=O)(=O)c2ccc(N)cc2)s1
inactive: [2] | [7] | [8]
active: [13] 0.833 µM

COc1ccc(-c2ccc3cc(C(=O)O)ccc3c2)cc1C12CC3CC(CC(C3)C1)C2
13 µM (active) and inactive: [1]
active: [4] 1.87 µM | [13] 668 nM and 1.05 µM | [6] 2.35 µM | [8] 18.7 µM
not listed: [3] | [11]
inactive: all other assays above

CNCC[C@H](Oc1cccc2ccccc12)c1cccs1
active: [12] 1.18 µM | [13] 1.05 µM | [9] 19.4 µM and 5.41 µM
inactive: [1] | [11] | [4] | [6] | [7]

CCCN[C@H]1CCc2nc(N)sc2C1
not listed: [3] | [11] | [13]
inactive: all other assays above
